Screens deposited in PubChem BioAssay by SRMLSC.
Hits are enriched below; roughly 6.8% of the tested compounds scored in any of these assays.
PMK inhibit: inhibitors of Streptococcus pneumoniae phosphomevalonate kinase. purified PMK, PK/LDH-coupled NADH absorbance 340 nm. inhibition, % at 10 µM. 0.49% of 65,000 active;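 active means top-ranked compounds by inhibition in the single 10 µM screen, taking a fixed number of the strongest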
Spn MK inh: S. pneumoniae mevalonate kinase inhibition | 0.48% of 65,000 active | inhibition, % at 10 µM | AID 555 | purified MK, PK/LDH-coupled NADH absorbance 340 nm;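 active means ranked among the strongest by inhibition in the single 10 µM screen, a fixed top-ranked set picked for dose follow-up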
Abs 340nm: compounds absorbing at 340 nm; compound absorbance at 340 nm, fold over control; fold change at 10 µM; 65,000 tested, under 10 active; AID 708;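 active means at 10 µM dose, initial 340 nm absorbance at least 2 fold that of control wells; inactive means change under 2 fold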;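 further: initial absorbance extrapolated from kinetic A340 decline of NADH oxidation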
Spn DPM-DC inh: inhibitors of Streptococcus pneumoniae diphosphomevalonate decarboxylase; purified DPM-DC, PK/LDH coupled NADH fluorescence; calls only at 10 µM; 0.49% of 65,000 active; AID 556;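 active means the 320 compounds with the highest percent inhibition in the single-dose primary screen, excluding strongly autofluorescent ones, cut at about 32% in these data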;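 further: kinetic rate of NADH fluorescence loss reporting ADP formed by the decarboxylase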
Autofluor 339: intrinsic fluorescence of library compounds, ex339/em460 – biochemical, MLSMR library, data from DPM-DC assay, artefact control, profiling panel | compound autofluorescence, ex339/em460 nm, NADH buffer; active compounds read high; 1 = no-compound wells, NADH background | fluorescence fold increase at 10 µM | 5.5% of 65,000 active | AID 709;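 active means at 10 µM, mean starting fluorescence two-fold or more over control wells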;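 further: signal is the first read of a kinetic run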
NADH enzymes: inhibition of NAD/NADH coupling enzymes, library profiling. coupled PK/LDH NADH assays, four targets. IC50, µM (top dose mostly 10 µM). 0.02% of 65,000 active. AID 774;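 active means single-dose screening hits from any of four coupled enzyme assays that gave an IC50 when retested across doses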;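 further: the DPM-DC format reads NADH fluorescence rather than 340 nm absorbance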
Large screens that a line does not name were inactive.

c1ccc(-c2nc3cc(Oc4ccc5oc(-c6ccccn6)nc5c4)ccc3o2)nc1	none
Cc1noc(C)c1CSCC(=O)OCc1nc2ccccc2c(=O)n1CC#N	none
COC(=O)c1cc(OC)c(OC)cc1NC(=O)c1cccnc1	none
Cc1nc(NCc2ccco2)c(C#N)c2c1COC(C)(C)C2	Autofluor 339 2.7
COc1ccc2c(c1)C(=O)N(c1ccccc1OC)C(=O)C2(C)C	none
Cc1ccc2c(c1)-c1ccccc1S(=O)(=O)N2	Autofluor 339 3.7 (not shown: Spn DPM-DC inh)
CN1CCN(C(=O)c2cc3c(s2)-c2ccccc2S(=O)(=O)C3)CC1	none
CCOC(=O)c1[nH]c2ccc(OC)cc2c1NC(=O)CCN1CCc2ccccc2C1	Autofluor 339 2.3 (not shown: Spn DPM-DC inh)
Cc1cccc(N2CCN(C(=O)c3cn(C)c(=O)c4c3c3ccccc3n4C)CC2)c1C	none
COc1ccc(-c2cc(C(F)(F)F)nc(SCCC(=O)Nc3cc(C)on3)n2)cc1	Spn DPM-DC inh active
Cc1ccc2cc(COC(=O)c3ccncc3)c(=O)[nH]c2c1	none
COC(=O)Nc1c(-c2ccccc2)nc2ccccn12	Autofluor 339 2.1 (not shown: Spn DPM-DC inh)
CCCCOc1ccccc1C1C(C(=O)OC)=CN(CC)C=C1C(=O)OC	Autofluor 339 2.22 (not shown: Spn DPM-DC inh)
CCOc1nc(-c2ccccc2)ccc1-c1noc(-c2cccnc2)n1	none (not shown: Spn DPM-DC inh)
COc1cccc(-c2nn(C)c3sc(C(=O)NCc4ccccn4)cc23)c1	Autofluor 339 4.9 (not shown: Spn DPM-DC inh)
COc1ccc2[nH]c(=O)c(CN(C(=O)NC3CCCCC3)C3CCCC3)cc2c1	Autofluor 339 2.5
COCCCNC(=O)c1cc2c(=O)n3cccc(C)c3nc2n(C(C)C)c1=N	Autofluor 339 5.1 (not shown: Spn DPM-DC inh)
CC(=O)Nc1nc2n(n1)C(c1ccccc1)C=C(c1ccccc1)N2 (configuration not stated)	none
CCOC(=O)N1CCC(NC(=O)c2cc3c(-c4cccc(OC)c4)nn(C)c3s2)CC1	Autofluor 339 3.9
COCCCNC(=O)CCC(=O)Nc1ccc2nc(N3CCOCC3)cc(C)c2c1	Autofluor 339 4.7 (not shown: Spn DPM-DC inh)
CCCSc1nnc(NC(=O)c2sc3nc(-c4cccs4)ccc3c2N)s1	Autofluor 339 4.49 (not shown: Spn DPM-DC inh)
COc1ccc2[nH]c3c(c2c1)CCn1c-3nc2ccccc2c1=O	Autofluor 339 2.24 (not shown: Spn DPM-DC inh)
CCn1c(COc2ccccc2C)nnc1SCC(=O)CC(=O)Nc1ccccc1OC	none
O=C(CCn1c(=S)[nH]c2cc3c(cc2c1=O)OCO3)NCCN1CCCC1	none
C=CCn1c(NC(=O)c2ccccc2Cl)c(C#N)c2nc3ccccc3nc21	Autofluor 339 3.8 (not shown: Spn DPM-DC inh)
CCCCOc1ncnc2c1[nH]c1ccc(F)cc12	Autofluor 339 2.7
CCC(=O)Nc1c(-c2ccc(OC)cc2)c(=O)c2ccccc2n1C	Autofluor 339 3.79 (not shown: Spn DPM-DC inh)
c1csc(-c2cnc3n2CCCC3)c1	none
CCNc1nc(N)nc(Oc2ccc(OCCOc3ccc(Cl)cc3Cl)nn2)n1	none
COc1ccc2[nH]c(=O)c(CN(C(C)=O)C3CCCCC3)cc2c1	Autofluor 339 3.5 (not shown: Spn DPM-DC inh)
COCCn1c(=NC(=O)CSCC(=O)NC2CCCCC2)sc2cc(OC)ccc21	Autofluor 339 2
CCOCCCn1c(=S)[nH]c2cc(C(=O)N3CCOCC3)ccc2c1=O	none
Nc1ccc(C(=O)c2ccc3c(c2)OCCO3)cc1N	none
CCCSc1nc(C)c(-c2csc(C(C#N)=C3CCCC3)n2)cc1C#N	none
CCOC(=O)C1CCCN(C(=O)CCC(=O)Nc2ccc3nc(N4CCOCC4)cc(C)c3c2)C1 (configuration not stated)	Autofluor 339 4.7 (not shown: Spn DPM-DC inh)
CC1=C(C(=O)NC2CCC(C)CC2)C2(CCC(C)CC2)OC1=O (configuration not stated)	none
C/C(O)=c1/ccc2cccc3nc(C)nc1c23	Autofluor 339 3
O=C(NC1=NCCS1)c1ccc(-c2ccc(Cl)cc2)o1	Autofluor 339 2.09 (not shown: Spn DPM-DC inh)
CC(C)Cn1c(N)c(C(=O)COC(=O)c2cc(-c3ccco3)nc3ccccc23)c(=O)n(C)c1=O	Autofluor 339 2.1 (not shown: Spn DPM-DC inh)
O=C(NCCCN1CCOCC1)c1cc(-c2cccs2)on1	none
COc1ccc(S(=O)(=O)N2CCCN(S(=O)(=O)c3ccc(OC)cc3C)CC2)c(C)c1	none
CCOC(=O)C1CCCN(C(=O)c2cnn3c(C(F)F)cc(-c4ccc(C)cc4)nc23)C1 (configuration not stated)	Autofluor 339 2.3
Cn1c(C(=O)N2CCCC2)cc2c(=O)n(C)c3ccccc3c21	none
Cc1nc2ccccc2cc1C(=O)NCc1ccco1	none
CN(CC(=O)Nc1ccc(Cl)cc1)CC(=O)Nc1cc(Cl)ccc1C#N	none
CCOC(=O)c1cc2occc2n1CC(=O)N1CCCc2ccccc21	none
CCOC(=O)C1=C(C)NC(C)=C(C(=O)OC)C1c1cccc([N+](=O)[O-])c1 (configuration not stated)	none
COc1ccc(CN2C(=O)c3ccccc3C2C(=O)NCC2CCCO2)c(OC)c1 (configuration not stated)	none
CC1(C)CC(=O)C(C(C2=C(O)CC(C)(C)CC2=O)c2cccc(O)c2)C(=O)C1 (configuration not stated)	PMK inhibit 29.0
C1CNCCNCCNCCN1	none
O=C(Nc1ccc(-c2nnc(-c3ccccc3)o2)cc1)C(F)(F)F	none
C=CCn1c(NC(=O)c2ccccc2)c(C#N)c2nc3ccccc3nc21	Autofluor 339 2.1 (not shown: Spn DPM-DC inh)
CCN(CC)S(=O)(=O)c1ccc2[nH]cc(C(=O)NCCN3CCCCC3C)c(=O)c2c1 (configuration not stated)	Autofluor 339 3
N#CC1=C(N)C(C#N)(C#N)[C@H](c2ccoc2)[C@H]2CN(Cc3ccccc3)CC=C12	Autofluor 339 2.3
CC1(C)Cc2c(C#N)c(N3CCOCC3)nc(Cc3ccccc3)c2CO1	Autofluor 339 2.3 (not shown: Spn DPM-DC inh)
Cc1cc(O)c(NC(=O)c2ccc(Br)o2)cc1C	none
O=C(COC(=O)Cc1ccc(S(=O)(=O)N2CCOCC2)s1)NCc1ccccc1	Spn MK inh 49
Cn1c(N2CCC(C(N)=O)CC2)nc2c1c(=O)n(Cc1cccc(Br)c1)c(=O)n2C	none
COc1ccc(S(=O)(=O)NCC(=O)N(CC(=O)NCC2CCCO2)c2ccccc2C)cc1 (configuration not stated)	none
COc1ccc(-c2oc3ncn4nc(Cc5ccccc5)nc4c3c2-c2ccc(OC)cc2)cc1	Autofluor 339 2.4 (not shown: Spn DPM-DC inh)
